Experimental data from PubChem BioAssay (NCI).
The panel holds about 79,000 compounds, 15% with a hit somewhere; the sample as a whole holds those more often. The source made the active and inactive calls. Rule as the data show it: active = growth inhibition above about 70%; inactive = the rest.

Tests used:
[1] = NCI Yeast Anticancer Drug Screen. Data for the wt1 strain (AID 149);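 also: 0% = growth of vehicle-treated wt1 cultures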; conditions: S. cerevisiae wt1 strain (SPY 50644) growth inhibition, stronger effect = higher value
Summary of the method: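 Measured: growth of wt1 yeast under compound versus vehicle treatment, reported as inhibition.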

[2] = NCI Yeast Anticancer Drug Screen. Data for the rad50EPP+ strain (AID 151);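 also: 0% = growth of vehicle-treated control cultures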; conditions: S. cerevisiae rad50 mutant strain, stronger effect = higher value
Summary of the method: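 Vehicle-normalised growth inhibition; rad50EPP+ yeast strain, altered in DNA damage repair, compound-treated.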

[3] = NCI Yeast Anticancer Drug Screen. Data for the mgt1 strain (AID 153); conditions: S. cerevisiae mgt1 mutant growth inhibition, stronger effect = higher value
Summary of the method: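 Vehicle-normalized growth inhibition is determined in mgt1 yeast, a strain selected for a defined alteration in DNA repair or cell cycle control.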

[4] = NCI Yeast Anticancer Drug Screen. Data for the rad50 strain (AID 155);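 also: 0% = growth of vehicle-only cultures of the same strain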; conditions: S. cerevisiae rad50 strain growth inhibition, stronger effect = higher value
Summary of the method: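 Growth of the mutant yeast was measured after compound exposure and referenced to vehicle-treated cultures.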

[5] = NCI Yeast Anticancer Drug Screen. Data for the mec2-1 strain (AID 157); conditions: S. cerevisiae mec2-1 strain, stronger effect = higher value
Summary of the method: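 Mutant yeast (mec2-1) grown with compound; growth inhibition relative to vehicle control reported.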

[6] = NCI Yeast Anticancer Drug Screen. Data for the rad14 strain (AID 159);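 also: 0% = growth of vehicle-treated control cultures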; conditions: S. cerevisiae rad14 strain growth inhibition, stronger effect = higher value
Summary of the method: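 Here, inhibition of yeast growth was measured after compound exposure, using a strain with a genetic defect in DNA damage repair and vehicle-treated cultures as the reference.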

[7] = NCI Yeast Anticancer Drug Screen. Data for the sgs1 mgt1 strain (AID 161);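 also: 0% = growth of cultures given vehicle only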; conditions: S. cerevisiae sgs1 mgt1 strain, stronger effect = higher value
Summary of the method: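 Growth of a repair-deficient yeast mutant was monitored after compound treatment and expressed as inhibition relative to vehicle-treated cultures.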

[8] = NCI Yeast Anticancer Drug Screen. Data for the CLN2oe strain (AID 163);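 also: 0% = growth of vehicle-only control cultures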; conditions: S. cerevisiae CLN2oe strain, stronger effect = higher value
Summary of the method: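 Compounds are applied to yeast harbouring a defined cell-cycle control change; reduced growth compared with vehicle-treated controls gives the value.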

[9] = NCI Yeast Anticancer Drug Screen. Data for the cln2 rad14 strain (AID 165);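 also: 0% = growth equal to vehicle treated cultures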; conditions: S. cerevisiae cln2 rad14 strain, stronger effect = higher value
Summary of the method: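 Readout is yeast growth inhibition versus vehicle-treated controls, using a strain with cln2 and rad14 alterations exposed to compound.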

[10] = NCI Yeast Anticancer Drug Screen. Data for the bub3 strain (AID 167); conditions: S. cerevisiae bub3 mutant strain, stronger effect = higher value
Summary of the method: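 Whole-cell yeast assay. The mutant strain was incubated with compounds, and growth inhibition was determined by comparison with vehicle-treated cells.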

[11] = NCI Yeast Anticancer Drug Screen. Data for the wt2 strain (AID 169);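 also: 0% = growth of vehicle-treated yeast cultures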; conditions: S. cerevisiae wt2 strain growth inhibition, stronger effect = higher value
Summary of the method: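 Against vehicle-treated controls, the growth of yeast exposed to each compound was compared, and the inhibition was recorded.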

[12] = NCI Yeast Anticancer Drug Screen. Data for the mlh1 rad18 strain (AID 175); conditions: S. cerevisiae mlh1 rad18 strain growth inhibition; at 50.0 µM; stronger effect = higher value
Summary of the method: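 Genetically defined yeast (DNA repair-deficient) exposed to compounds; growth inhibition determined relative to vehicle.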

[13] = NCI Yeast Anticancer Drug Screen. Data for the rad18 strain (AID 177); conditions: S. cerevisiae rad18 mutant growth inhibition, stronger effect = higher value
Summary of the method: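 Vehicle-treated cultures served as the baseline for scoring compound-induced growth inhibition in DNA-repair-mutant yeast.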

[14] = NCI Yeast Anticancer Drug Screen. Data for the rad52 strain (AID 147);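 also: 0% = growth of vehicle-treated control cultures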; conditions: S. cerevisiae rad52 mutant growth inhibition, stronger effect = higher value
Summary of the method: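 The repair-mutant yeast strain was incubated with compounds, then growth was read and inhibition derived relative to vehicle.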

[15] = NCI Yeast Anticancer Drug Screen. Data for the sgs1 strain (AID 173);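 also: 0% = growth of vehicle-only control cultures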; conditions: S. cerevisiae sgs1 mutant, stronger effect = higher value
Summary of the method: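 Each compound was added to cultures of the altered yeast strain. Growth was recorded, and inhibition was derived by comparison with vehicle controls.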

[16] = at 5.0 µM (retest, dose inferred, filed as 0.5)
[17] = at 50.0 µM (retest, dose inferred, filed as 5.0)

Measured: growth inhibition

Nc1nc(F)nc2c1ncn2C1OC(COP(=O)(O)O)C(O)C1O (stereo unspecified)
active: [5]; at 100.0 µM 87%
inactive: [1]; at 1.2 µM 1% | [1]; at 3.7 µM 1% | [1]; at 11.0 µM 2% | [1]; at 33.0 µM 5% | [1]; at 100.0 µM 2% | [2]; at 1.2 µM 3% | [2]; at 3.7 µM 12% | [2]; at 11.0 µM 26% | [2]; at 33.0 µM 43% | [2]; at 100.0 µM 67% | [3]; at 1.2 µM -3% | [3]; at 3.7 µM 0% | [3]; at 11.0 µM 2% | [3]; at 33.0 µM 5% | [3]; at 100.0 µM 12% | [4]; at 1.2 µM 3% | [4]; at 3.7 µM 9% | [4]; at 11.0 µM 18% | [4]; at 33.0 µM 32% | [4]; at 50.0 µM 11.1% | [4]; at 100.0 µM 61% | [5]; at 1.2 µM 1% | [5]; at 3.7 µM 7% | [5]; at 11.0 µM 13% | [5]; at 33.0 µM 27% | [5]; at 50.0 µM 4.2% | [6]; at 1.2 µM -1% | [6]; at 3.7 µM -2% | [6]; at 11.0 µM 2% | [6]; at 33.0 µM 5% | [6]; at 100.0 µM 19% | [7]; at 50.0 µM -1.15% | [8]; at 1.2 µM -4% | [8]; at 3.7 µM -5% | [8]; at 11.0 µM -5% | [8]; at 33.0 µM -5% | [8]; at 100.0 µM -2% | [9]; at 50.0 µM -3.75% | [10]; at 1.2 µM -8% | [10]; at 3.7 µM -8% | [10]; at 11.0 µM -3% | [10]; at 33.0 µM -10% | [10]; at 50.0 µM -29.9% | [10]; at 100.0 µM -1% | [11]; at 1.2 µM -2% | [11]; at 3.7 µM 1% | [11]; at 11.0 µM 1% | [11]; at 33.0 µM 6% | [11]; at 100.0 µM 18% | [12] -26.4% | [13]; at 1.2 µM -2% | [13]; at 3.7 µM -1% | [13]; at 11.0 µM 1% | [13]; at 33.0 µM 5% | [13]; at 100.0 µM 19%

COc1ccc2c(c1)[nH]c1c(/C=C/c3ccccc3)nccc12
active: [14]; at 100.0 µM 97% | [3]; at 33.0 µM 94% | [3]; at 100.0 µM 98% | [4]; at 33.0 µM 78% | [4]; [17] 93% | [4]; at 50.0 µM 89.5% | [4]; at 100.0 µM 96% | [5]; at 33.0 µM 75% | [5]; [17] 93% | [5]; at 50.0 µM 92.1% | [5]; at 100.0 µM 98% | [6]; at 33.0 µM 71% | [6]; at 100.0 µM 97% | [7]; [17] 80% | [7]; at 50.0 µM 92.5% | [8]; at 100.0 µM 98% | [9]; [17] 74% | [9]; at 50.0 µM 70.7% | [10]; [17] 82% | [10]; at 50.0 µM 87.8% | [10]; at 100.0 µM 98% | [15]; at 33.0 µM 78% | [15]; at 100.0 µM 97% | [13]; at 100.0 µM 97%
inactive: [14]; at 1.2 µM 9% | [14]; at 3.7 µM -8% | [14]; at 11.0 µM -2% | [14]; at 33.0 µM 50% | [3]; at 1.2 µM 9% | [3]; at 3.7 µM 3% | [3]; at 11.0 µM 18% | [4]; at 1.2 µM 31% | [4]; at 3.7 µM 29% | [4]; [16] 44% | [4]; at 11.0 µM 23% | [5]; at 1.2 µM -9% | [5]; at 3.7 µM -6% | [5]; [16] 42% | [5]; at 11.0 µM 1% | [6]; at 1.2 µM -29% | [6]; at 3.7 µM -25% | [6]; at 11.0 µM -22% | [7]; [16] -28% | [8]; at 1.2 µM -15% | [8]; at 3.7 µM -23% | [8]; at 11.0 µM -38% | [8]; at 33.0 µM 63% | [9]; [16] 40% | [10]; at 1.2 µM 12% | [10]; at 3.7 µM 19% | [10]; [16] -24% | [10]; at 11.0 µM 27% | [10]; at 33.0 µM 48% | [15]; at 1.2 µM 2% | [15]; at 3.7 µM -7% | [15]; at 11.0 µM -3% | [13]; at 1.2 µM 11% | [13]; at 3.7 µM 0% | [13]; at 11.0 µM 6% | [13]; at 33.0 µM 67%
